Test results published in PubChem BioAssay AID2549 (National Center for Advancing Translational Sciences (NCATS), 2010).
Several values for one entry are separate records, joined by “and”; a condition that tells them apart may be missing. Identical values can stand only once. Out of some 240,000 compounds screened, about 1,300 (0.54%) were called active. About 1% were inconclusive and are not listed. Calls follow the shape of the dose curve; as a rule, active = well fitted inhibition curve with a large enough effect; inconclusive = small, poorly fitted or top-dose-only effect; inactive = flat fitted curve, though single readings scatter. The sample as a whole holds a higher share of actives than the screen did. More than one record can exist for a structure, and the calls need not agree. Where a SMILES comes first, the peptide text is derived from it. Bridges are numbered along the chain shown (N, C = ends).

These compounds were tested against ATP-dependent DNA helicase Q1 (Homo sapiens) (UniProt P46063) (assay: qHTS Assay for Inhibitors of RecQ-Like Dna Helicase 1 (RECQ1)). Conditions: RECQ1 DNA unwinding, red fluorescence kinetic read; series mostly up to 57.3 µM; activity, negative = inhibition: at the top concentration.
Sequence of ATP-dependent DNA helicase Q1 (Homo sapiens) (P46063 whole entry, looked up): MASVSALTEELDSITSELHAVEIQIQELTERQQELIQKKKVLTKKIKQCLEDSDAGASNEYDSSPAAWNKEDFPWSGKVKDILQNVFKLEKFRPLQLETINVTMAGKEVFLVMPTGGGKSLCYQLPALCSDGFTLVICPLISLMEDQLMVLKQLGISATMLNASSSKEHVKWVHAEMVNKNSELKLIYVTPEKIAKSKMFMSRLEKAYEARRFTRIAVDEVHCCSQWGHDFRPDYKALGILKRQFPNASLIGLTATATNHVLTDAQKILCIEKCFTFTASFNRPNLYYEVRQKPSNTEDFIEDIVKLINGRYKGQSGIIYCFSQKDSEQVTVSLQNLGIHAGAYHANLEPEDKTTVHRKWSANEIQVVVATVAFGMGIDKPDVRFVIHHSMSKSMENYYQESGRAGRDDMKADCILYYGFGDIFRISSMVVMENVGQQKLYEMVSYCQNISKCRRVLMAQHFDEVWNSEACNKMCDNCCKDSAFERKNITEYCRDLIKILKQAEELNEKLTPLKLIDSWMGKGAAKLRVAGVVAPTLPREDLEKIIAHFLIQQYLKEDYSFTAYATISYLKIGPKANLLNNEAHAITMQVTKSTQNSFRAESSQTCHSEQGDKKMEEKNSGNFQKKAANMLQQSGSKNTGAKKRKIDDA
How it was run: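 RECQ1T1 50 nM; forked duplex (20 bp + 30-nt ss tails) 200 nM, ATP 2 mM final; pH 8.0, 2 mM MgCl2, 2.5 ug/ml poly(dI-dC); 15 min compound preincubation; discontinuous kinetic read over 2 h at RT.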
Also: nearly all actives have a fitted effect of over 30% in size.
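For activity, negative = inhibition in this document: plate controls were vehicle for no effect and no enzyme for full effect.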
Potency is read from the fitted curve at half-maximal effect.

Potency, inactive and 31.6 µM (active):
N#C/C(=C\c1ccc(O)c(O)c1)C(=O)NCc1ccccc1

Potency, inactive:
COc1ccc(NC(=O)COc2ccc(C(=O)OCC(=O)N(C)C3CCS(=O)(=O)C3)cc2OC)cc1 (configuration not stated)
COc1ccc(CCNC(=O)CSc2nnc(CNC(=O)c3cccs3)o2)cc1OC
COc1ccc(-c2ccc(C3C4C=CCCC4(C)C(=O)N3Cc3ccccc3)c(F)c2)cc1OC (configuration not stated)

Potency, active:
COCCNC(=O)Nc1ccc2nc(-c3ccco3)c(-c3ccco3)nc2c1 8.91 µM
Cc1ccc(-c2nc(SCC(=O)Nc3ccccc3OC(F)F)c3c(C)c(C(=O)O)sc3n2)cc1 25.1 µM
Cc1cc(=O)[nH]c(S)c1C#N 22.4 µM
O=c1cc(-c2ccc(O)c(O)c2)oc2cccc(O)c12 25.1 µM
C/C=C\C=C\C(=O)N1CC2(CC(c3cccc(NC(=O)/C(C)=C\C)c3)=NO2)C[C@H]1C(N)=O (some centres not stated) 20 µM
COc1c(O)cc2oc(-c3ccc(O)c(O)c3)cc(=O)c2c1O 11.2 µM and 8.91 µM
CC(=O)Nc1ccc(Nc2c3ccccc3nc3ccccc23)cc1 14.1 µM
CCCCOC(=O)c1ccc(NC(c2ccc(C)cc2)P(=O)(OC)OC)cc1 (configuration not stated) 17.8 µM
CS(=O)(=O)c1ccc2c(c1)SC1=NC(=O)/C(=C/c3ccco3)C(=N)N12 28.2 µM
CC(=O)c1ccc(S(=O)(=O)N2CCN(C(=O)/C=C/c3ccc4ccccc4n3)CC2)cc1 25.1 µM

activity, negative = inhibition, inactive:
Cc1nnnn1/C(=C\c1ccccc1)C(=O)OCC(=O)N1CC2(C)CC1CC(C)(C)C2 (configuration not stated) 4.69%
O=C(N/N=C/c1ccccn1)c1cccnc1 6.97%
COCCNC(=O)/C(C#N)=C/c1cccc(OCc2ccccc2)c1 -4.31%
Cc1c(-c2cccc(Cl)c2)nc2ccccc2c1C(=O)OCC(=O)N(C)C1CCS(=O)(=O)C1 (configuration not stated) -13%
CC(=O)OC1C([N+]2(C)CCCCC2)C[C@H]2C3CC[C@H]4C[C@H](OC(C)=O)C([N+]5(C)CCCCC5)CC4(C)C3CCC12C (some centres not stated) 44.6%
Cc1cc2nc3c(=O)n(Cc4ccccc4)c(=O)[nH]c3nc2cc1N -6.41%
CCOc1ccc(/C=C2\SC(=S)N(NC(=O)c3ccncc3)C2=O)cc1OC -4.45%
COc1ccc(C2=Nn3c(nnc3-c3ccccc3O)SC2)cc1 -2.95%
C=C1CCN(Cc2ccc(OC)cc2)S(=O)(=O)c2ccccc21 -11.7%
O=c1cc(-c2ccc(O)cc2)oc2c(-c3cc(-c4cc(=O)c5c(O)cc(O)cc5o4)ccc3O)c(O)ccc12 -15.9%
Cc1cccc(-c2cc(=O)c3cc(C)ccc3o2)c1 -3.41%
CCOC(=O)COc1cc(O)c2c(=O)cc(-c3ccccc3)oc2c1 -4.89%
C=C1/C(=C\C=C2\CCCC3(C)C2CCC3C(C)/C=C/C(O)C2CC2)CC(O)CC1O (configuration not stated) -13%
CCCCc1nn(-c2ccccc2C(F)(F)F)c(=O)n1Cc1ccc(-c2ccccc2S(=O)(=O)NC(=O)c2sccc2C)cc1 -28.1%
COC(=O)c1ccc(C(NC(=O)OCc2ccccc2)/C(F)=C/[C@@H](C)C(=O)O)cc1 (some centres not stated) 12.5%
O=C1N/C(=C/c2cccn2-c2ccccc2)C(=O)N1c1cccc(Cl)c1 -3.29%
COc1ccccc1NC(=S)N1CCN(C(c2ccccc2)c2ccccc2)CC1 -5.7%
O=C1c2cccnc2C(=O)N1Cc1cccs1 -1.48%
O=C(N/N=C/c1c(Cl)[nH]c2ccccc12)c1sc2ccccc2c1Cl -7.76%
Oc1ccc(N=Cc2c(O)ccc3ccccc23)cc1 -11.2%
C[C@@H](O)[C@@H]1NC(=O)[C@H](CCCCN)NC(=O)[C@H](Cc2c[nH]c3ccccc23)NC(=O)[C@H](Cc2ccccc2)NC(=O)[C@H](Cc2ccccc2)NC(=O)[C@H](CC(N)=O)NC(=O)[C@H](CCCCN)NC(=O)[C@@H](NC(=O)[C@@H]2CCCN2)CSSC[C@@H](C(=O)N[C@@H](CCCCN)C(=O)O)NC(=O)[C@H](CO)NC(=O)[C@H](CO)NC(=O)[C@H](Cc2ccccc2)NC1=O (H-PCKNFFWKTFSSCK-OH; disulfide 2-13) -3.25%
CCCN1CCC(=O)N(C(CSc2ccc(OC)cc2)Cc2ccccc2)CC1 (configuration not stated) -7.69%

outcome, inactive:
COc1ccc(Br)cc1C1C2C=CCC(C)C2C(=O)N1Cc1ccccc1 (configuration not stated)
Cc1cccc(C2c3[nH]c4ccccc4c3CCN2C(=O)c2cc(-c3cccn3C)n[nH]2)n1 (configuration not stated)
O=C(NCc1ccccn1)c1cc(Br)ccc1Cl
CC(C)(C)c1cc(C(=O)N/N=C/c2ccc([N+](=O)[O-])s2)n[nH]1
O=C(NCc1ccccn1)[C@]1(C(F)(F)F)C[C@H](CCc2ccccc2)CCCO1
N#C/C(=C\c1ccc(O)c(O)c1)C(N)=O
O=C1C[C@@H](c2ccc3ccccc3c2)N1S(=O)(=O)c1ccccc1[N+](=O)[O-]
CCN(CC)/[N+]([O-])=N/Oc1cc(O/[N+]([O-])=N/N2CCCC2CO)c([N+](=O)[O-])cc1[N+](=O)[O-] (configuration not stated)
COC(OC)c1ccnc(SCc2ccccc2Cl)n1
Cc1ccc(-c2cc(C(=O)N/N=C/C=C/c3ccco3)c3ccccc3n2)cc1C
Cc1cccc(NC(=O)CN2C(=O)c3ccccc3C2=O)c1C
